Assay [1] has as its target Nuclear receptor subfamily 1 group I member 2 (Rattus norvegicus) (UniProt Q9R1A7). Description: Rat pregnane X receptor (rPXR) activation by small molecules, qHTS assay (AID 1346983). Note: nearly all actives have a fitted effect of over 20% in size. Note: potency is the fitted concentration of half-maximal effect. The following applies: rPXR luciferase reporter cells, One-Glo luminescence, 24 h; max activation: stronger effect = higher value. The procedure, abridged: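 Luminescent readout (One-Glo luciferase, 30 min room temperature) followed 24 hr compound treatment at 37 C of rPXR cells plated 2,000 per well and preincubated 5hr; qHTS format with compounds delivered in DMSO.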
Background: qHTS replaces the single test concentration by a dilution series.

Assay [2] concerns the target Nuclear receptor subfamily 1 group I member 2 (Homo sapiens) (UniProt O75469). Description: CYP3A4 induction through human pregnane X receptor (PXR) by small molecules, qHTS assay (AID 1346984). Note: nearly all actives have a fitted effect of over 40% in size. The following applies: DPX-2 HepG2 PXR, CYP3A4-luciferin luminescence, 24 h; series mostly up to 46.1 µM. The method in brief:
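Read-out is luminescence after One-Glo addition, following a 3 hr, 37C incubation with Luciferin-IPA CYP3A4 substrate (3uM final). Before that, compounds were on DPX-2 cells (HepG2 co-transfected with PXR element plus CYP3A4-promoter luciferase) for 24 hr at 37C.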

For assay [3] the target is unchanged. Description: Human pregnane X receptor (PXR) activation by small molecules, qHTS assay (AID 1346985). Note: nearly all actives have a fitted effect of over 40% in size. Note: potency is the fitted concentration of half-maximal effect. The following applies: DPX-2 HepG2 CYP3A4-luciferase, 24 h; series mostly up to 38.3 µM. The method in brief: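 DPX-2 cells (HepG2 co-transfected with a PXR response element and a CYP3A4-promoter luciferase construct) were seeded at 2,000 per well, rested 5 hr at 37C, then exposed to DMSO-dissolved compounds for 24 hr. Activation was read as luciferase luminescence.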

Values joined by “and” are separate entries in the source; they are usually repeats but may differ in a detail not shown here. Equal entries are not always repeated. Records with an inconclusive call do not appear. Active and inactive are the calls of the source. Calls come from the whole dose curve; as a rule, active = well fitted curve in the direction sought with a large enough effect in the repeat runs; inconclusive = weak or mixed curves; inactive = no such curve, though single readings can be large; an effect the other way counts as inactive or inconclusive.
% is set by controls: 0 for no effect and ±100 for the full control effect.

Nuclear receptor subfamily 1 group I member 2 (Rattus norvegicus), sequence (Q9R1A7 whole entry, looked up): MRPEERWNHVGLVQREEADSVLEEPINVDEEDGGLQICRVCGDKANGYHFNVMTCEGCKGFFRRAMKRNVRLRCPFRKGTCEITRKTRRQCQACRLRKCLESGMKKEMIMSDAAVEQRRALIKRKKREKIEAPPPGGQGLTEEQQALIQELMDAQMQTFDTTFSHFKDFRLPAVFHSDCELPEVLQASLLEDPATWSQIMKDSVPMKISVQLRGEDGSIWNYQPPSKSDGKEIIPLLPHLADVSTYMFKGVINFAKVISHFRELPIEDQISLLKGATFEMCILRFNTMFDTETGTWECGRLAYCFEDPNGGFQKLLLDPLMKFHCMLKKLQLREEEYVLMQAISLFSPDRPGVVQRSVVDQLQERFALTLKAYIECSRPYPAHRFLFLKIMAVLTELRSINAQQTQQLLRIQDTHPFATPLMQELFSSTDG

For the molecule `O=P(O)(O)C(O)(Cn1ccnc1)P(=O)(O)O`, the max activation in assay [1] is -1.82% (inactive). Also, the Potency result in assay [2] and in assay [3] was “inactive” each time.
Turning to `C=C1[C@@H]2CC[C@@H](C2)C1(C)C`, the max activation in assay [1] was -3.65% (inactive). Besides, the Potency entry in assay [2] and in assay [3] was “inactive” each time.
`CNCC(=O)N[C@@H](CCCN=C(N)N)C(=O)N[C@H](C(=O)N[C@@H](Cc1ccc(O)cc1)C(=O)N[C@H](C(=O)N[C@@H](Cc1cnc[nH]1)C(=O)N1CCC[C@H]1C(=O)N[C@@H](C)C(=O)O)C(C)C)C(C)C`: in assay [1], the max activation is -0.307% (inactive). Also, the Potency entry in assay [2] and in assay [3] was “inactive” throughout.
For `Cc1cnc(C(=O)O)c[n+]1[O-]`, the max activation in assay [1] is -2.61% (inactive) and 6.98% (inactive) and -0.594% (inactive). Moreover, the Potency result in assay [2] and in assay [3] was “inactive” in each case.
Regarding `COC1[C@@H](O[C@@H]2O[C@H](C)[C@@H](O[C@H]3C[C@@](C)(O)[C@H](OC(=O)CC(C)C)[C@H](C)O3)[C@H](N(C)C)[C@H]2O)[C@@H](CC=O)C[C@@H](C)[C@@H](O)/C=C/C=C/C[C@@H](C)OC(=O)C[C@H]1OC(C)=O` (stereo partly drawn), in assay [1], the max activation was -1.32% (inactive). The Potency result in assay [2] and in assay [3] was “inactive” throughout.
For `CCN(CC)CCOC[C@H]1O[C@@H](O)[C@H](OCCN(CC)CC)[C@@H](O)[C@@H]1O`, the max activation in assay [1] is -3.03% (inactive). Further, the Potency entry in assay [2] and in assay [3] was “inactive” each time.
`CC[C@H]1OC(=O)C[C@@H](O)[C@H](C)[C@@H](O[C@@H]2O[C@H](C)[C@@H](O)[C@H](N(C)C)[C@H]2O)[C@@H](CCN2C[C@H](C)C[C@H](C)C2)C[C@@H](C)C(=O)/C=C/C(C)=C/[C@@H]1CO[C@@H]1O[C@H](C)[C@@H](O)[C@@H](OC)[C@H]1OC`: in assay [1], the max activation is -0.718% (inactive). In addition, the Potency result in assay [2] and in assay [3] was “inactive” throughout.
On to `CC(=O)Nc1ccc(OC(C)=O)cc1`, for which the max activation in assay [1] was -1.35% (inactive). Also, the Potency result in assay [2] and in assay [3] was “inactive” in each case.
Consider `CN=C(N)NCCC[C@H](N)C(=O)O`, for which the max activation in assay [1] was -7.28% (inactive). For the same molecule, the Potency entry in assay [2] and in assay [3] was “inactive” in each case.
For `CCCCCCOC(=O)c1cccnc1`, the max activation in assay [1] is -0.199% (inactive). Further, the Potency result in assay [2] and in assay [3] was “inactive” throughout.
Take `O=C(O)Cc1nn(Cc2ccc(Br)cc2F)c(=O)c2ccccc12`: the max activation in assay [1] is 0.657% (inactive). For the same molecule, the Potency result in assay [2] and in assay [3] was “inactive” in each case.
For the molecule `C[N+]1(CCCCC[N+]2(C)CCCC2)CCCC1`, the max activation in assay [1] was -2.61% (inactive). In addition, the Potency result in assay [2] and in assay [3] was “inactive” throughout.
Take `COc1ccc(/C=C/C(=O)O)cc1`: in assay [1], the max activation was 1.47% (inactive). Besides, the Potency entry in assay [2] and in assay [3] was “inactive” each time.
On to `C[C@@H]1C[C@H]2[C@@H]3C[C@H](F)C4=CC(=O)C=C[C@]4(C)[C@@]3(Cl)[C@@H](O)C[C@]2(C)[C@H]1C(=O)COC(=O)C(C)(C)C`, for which the Potency in assay [1] was 2.82 µM (active). Besides, the Potency result in assay [2] and in assay [3] was “inactive” in each case.
For `Cc1ncc(C[n+]2csc(CCOP(=O)(O)O)c2C)c(N)n1`, in assay [1], the max activation was -1.3% (inactive). For the same molecule, the Potency entry in assay [2] and in assay [3] was “inactive” throughout.
Consider `N[C@H](C(=O)O)[C@@H]1CC(Cl)=NO1`, for which the max activation in assay [1] was -12.5% (inactive). Moreover, the Potency result in assay [2] and in assay [3] was “inactive” in each case.
For `CCc1cn([C@H]2C[C@H](O)[C@@H](CO)O2)c(=O)[nH]c1=O`, in assay [1], the max activation is 1.52% (inactive). Also, the Potency entry in assay [2] and in assay [3] was “inactive” in each case.
As to `CC[C@H]1OC(=O)C[C@@H](O)[C@H](C)[C@@H](O[C@@H]2O[C@H](C)[C@@H](O[C@H]3C[C@@](C)(O)[C@@H](O)[C@H](C)O3)[C@H](N(C)C)[C@H]2O)[C@@H](CC=O)C[C@@H](C)C(=O)/C=C/C(C)=C/[C@@H]1CO[C@@H]1O[C@H](C)[C@@H](O)[C@@H](OC)[C@H]1OC`, the max activation in assay [1] was 0.133% (inactive). The Potency entry in assay [2] and in assay [3] was “inactive” in each case.
On to `O=C1c2c(O)cccc2[C@H]([C@@H]2O[C@H](CO)[C@@H](O)[C@H](O)[C@H]2O)c2cc(CO)cc(O)c21`, for which, in assay [1], the max activation was 0.818% (inactive). The Potency entry in assay [2] and in assay [3] was “inactive” in each case.
Consider `CC(C)(COP(=O)(O)OP(=O)(O)OC[C@H]1O[C@@H](n2cnc3c(N)ncnc32)[C@H](O)[C@@H]1OP(=O)(O)O)C(O)C(=O)NCCC(=O)NCCS` (stereo partly drawn), for which the max activation in assay [1] is 0.513% (inactive). The Potency result in assay [2] and in assay [3] was “inactive” each time.
For the molecule `CO/N=C(\C(=O)N[C@@H]1C(=O)N2C(C(=O)O)=C(CSc3cnns3)CS[C@H]12)c1csc(N)n1`, the max activation in assay [1] is -0.96% (inactive). Further, the Potency entry in assay [2] and in assay [3] was “inactive” each time.
Regarding `Cc1cn([C@H]2C[C@H](O)[C@@H](CO)O2)c(=O)[nH]c1=O`, the max activation in assay [1] was -1.3% (inactive). The Potency entry in assay [2] and in assay [3] was “inactive” throughout.
For the molecule `NS(=O)(=O)c1cc(Cl)c(Cl)c(S(N)(=O)=O)c1`, in assay [1], the max activation is -2.98% (inactive). For the same molecule, the Potency entry in assay [2] and in assay [3] was “inactive” throughout.
In the case of `CC(C)=CCC/C(C)=C/CC/C(C)=C/CC/C=C(\C)CC/C=C(\C)CCC=C(C)C`, the max activation in assay [1] was -2.04% (inactive). Also, the Potency entry in assay [2] and in assay [3] was “inactive” in each case.
With `C[S+](C)CCC(N)C(=O)O` (stereo not drawn), in assay [1], the max activation was -3.19% (inactive). The Potency entry in assay [2] and in assay [3] was “inactive” each time.
Regarding `CC[C@@H](C(=O)[C@@H](C)[C@@H](O)[C@H](C)CCc1ccc(C)c(O)c1C(=O)O)[C@H]1O[C@](CC)([C@H]2CC[C@](O)(CC)[C@H](C)O2)C[C@@H]1C`, the max activation in assay [1] was -6.82% (inactive). For the same molecule, the Potency entry in assay [2] is “inactive”. Moreover, the Potency in assay [3] was 8.91 µM (active).

Source of the values: PubChem BioAssay (Tox21).
